# Experimental data from PubChem BioAssay (EPA / NIEHS).
# “And” between values parts separate entries of the source, which are not always exact repeats. Equal entries are not always repeated. Where a structure was tested more than once in an assay, its records may differ in their call. The source made the active and inactive calls. The calls were made as follows: active = hit-call score of the fitted dose curve at least 0.9, where 1 is the maximum; inactive = score below 0.9.
# Columns and labels:
# [1] = read-out: Matrix Metallopeptidase 1 (MMP1), MMP1 (gene 4312); assay: BSK_BF4T_MMP1: BioMAP Diversity Plus: BF4T Assay for Matrix Metallopeptidase 1 (MMP1) Biomarker Activity (AID 2284270); settings: primary human bronchial epithelial cells with fibroblasts
# Summary of the method: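 MMP-1 quantified by ELISA in primary human bronchial epithelial/dermal fibroblast co-cultures, 24 hours post-dosing, with DMSO as baseline; parallel sulforhodamine B staining (560 nm) tracks overt cytotoxicity.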
# [2] = read-out: Tissue plasminogen activator (tPA), PLAT (gene 5327); assay: BSK_BF4T_tPA: BioMAP Diversity Plus: BF4T Assay for Tissue plasminogen activator (tPA) Biomarker Activity (AID 2284272); settings: primary human bronchial epithelial cells with fibroblasts
# Summary of the method: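 tPA level quantified by ELISA at 24 h post-treatment in bronchial epithelial/dermal fibroblast co-cultures, gain of signal scored against DMSO baseline. Parallel cultures stained with 0.1% SRB (560 nm) to flag overt cytotoxicity.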
# [3] = read-out: Plasminogen Activator Inhibitor-1 (PAI1), SERPINE1 (gene 5054); assay: BSK_BF4T_PAI1: BioMAP Diversity Plus: BF4T Assay for Plasminogen Activator Inhibitor-1 (PAI1) Biomarker Activity (AID 2284273); settings: primary human bronchial epithelial cells with fibroblasts
# Summary of the method: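 PAI-1 levels quantified by ELISA 24 h post-dosing in bronchial epithelial cell plus dermal fibroblast cultures. Signal gain referenced to DMSO baseline. Sulforhodamine B total-protein staining of parallel wells checked cytotoxicity.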
# [4] = BSK_BF4T_SRB: Viability Assessment in the BioMAP Diversity Plus: BF4T Assay (AID 2284274); settings: primary human bronchial epithelial cells with fibroblasts
# Summary of the method: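 Cytotoxicity measured as total protein: cells fixed with 10% TCA, stained with 0.1% SRB, read at 560 nm. Bronchial epithelial/dermal fibroblast co-culture, 24 h after dosing, with positive-direction fitting relative to DMSO.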
# [5] = read-out: urokinase Plasminogen Activator (uPA), PLAU (gene 5328); assay: BSK_BF4T_uPA: BioMAP Diversity Plus: BF4T Assay for urokinase Plasminogen Activator (uPA) Biomarker Activity (AID 2284275); settings: primary human bronchial epithelial cells with fibroblasts
# Summary of the method: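 uPA levels measured by ELISA at 24 hours in BF4T cultures (bronchial epithelial cells plus dermal fibroblasts) and compared with DMSO; cytotoxicity tracked in parallel cultures by sulforhodamine B staining.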
# [6] = read-out: Matrix Metallopeptidase 9 (MMP9), MMP9 (gene 4318); assay: BSK_BF4T_MMP9: BioMAP Diversity Plus: BF4T Assay for Matrix Metallopeptidase 9 (MMP9) Biomarker Activity (AID 2284276); settings: primary human bronchial epithelial cells with fibroblasts
# Summary of the method: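 MMP-9 levels were measured by ELISA after 24 h exposure of bronchial epithelial cell/dermal fibroblast co-cultures, with DMSO as baseline. Parallel cultures were stained with 0.1% SRB after TCA fixation, read at 560 nm, to flag overt cytotoxicity.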
# [7] = read-out: Interleukin-8 (IL8), CXCL8 (gene 3576); assay: BSK_IMphg_IL8: BioMAP Diversity Plus: IMphg Assay for Interleukin-8 (IL8) Biomarker Activity (AID 2284277); settings: primary human endothelial cells with macrophages
# Summary of the method: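 IL-8 levels were measured by ELISA 24 h after dosing in primary human venular endothelial cell–macrophage cultures, referenced to DMSO; parallel SRB staining monitored overt cytotoxicity.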
# [8] = read-out: Intercellular Adhesion Molecule 1 (ICAM1), ICAM1 (gene 3383); assay: BSK_BE3C_ICAM1: BioMAP Diversity Plus: BE3C Assay for Intercellular Adhesion Molecule 1 (ICAM1) Biomarker Activity (AID 2284278); settings: primary human bronchial epithelial cells;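 as to outcome: cell-surface ICAM-1 protein level quantified by ELISA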
# Summary of the method: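 ELISA read-out of ICAM-1 on human lung bronchial epithelial primary cells, 24 h post-dosing; positive-direction curve fit, DMSO = baseline. SRB total-protein staining of parallel cultures flagged overt cytotoxicity.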
# [9] = read-out: Interleukin-8 (IL8), CXCL8 (gene 3576); assay: BSK_BE3C_IL8: BioMAP Diversity Plus: BE3C Assay for Interleukin-8 (IL8) Biomarker Activity (AID 2284280); settings: primary human bronchial epithelial cells
# Summary of the method: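 Primary human bronchial epithelial cells (BE3C system) were exposed to test chemical for 24 h, and IL-8 levels were then measured by ELISA. Activity was fitted in the positive (gain-of-signal) direction against a DMSO negative-control baseline.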
# [10] = read-out: Epidermal growth factor receptor (EGFR), EGFR (gene 1956); assay: BSK_BE3C_EGFR: BioMAP Diversity Plus: BE3C Assay for Epidermal growth factor receptor (EGFR) Biomarker Activity (AID 2284281); settings: primary human bronchial epithelial cells
# Summary of the method: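 Human primary bronchial epithelial cells were exposed to compound for 24 h, and cell-surface EGFR was then quantified by ELISA. Activity was fitted in the positive direction against the DMSO vehicle baseline.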
# KRT18 (gene 3875) = assay: BSK_BE3C_Keratin818: BioMAP Diversity Plus: BE3C Assay for Keratin 818 Biomarker Activity (AID 2284282); settings: primary human bronchial epithelial cells
# Summary of the method: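 ELISA read-out of Keratin 8/18 in BE3C human bronchial epithelial cultures, 24 h post-dosing; positive-direction fit vs DMSO baseline.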
# [11] = read-out: Matrix Metallopeptidase 9 (MMP9), MMP9 (gene 4318); assay: BSK_BE3C_MMP9: BioMAP Diversity Plus: BE3C Assay for Matrix Metallopeptidase 9 (MMP9) Biomarker Activity (AID 2284283); settings: primary human bronchial epithelial cells
# Summary of the method: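 Human primary bronchial epithelial cells in the BE3C system were dosed with compound for 24 h. MMP-9 was measured by ELISA, and the positive-direction response was fitted relative to DMSO as baseline. Parallel SRB staining gauged cytotoxicity.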
# [12] = read-out: Plasminogen activator inhibitor-1 (PAI1), SERPINE1 (gene 5054); assay: BSK_CASM3C_PAI1: BioMAP Diversity Plus: CASM3C Assay for Plasminogen activator inhibitor-1 (PAI1) Biomarker Activity (AID 2284284); settings: primary human coronary artery smooth muscle cells
# [13] = read-out: Monocyte Chemoattractant Protein-1 (MCP1), CCL2 (gene 6347); assay: BSK_hDFCGF_MCP1: BioMAP Diversity Plus: hDFCGF Assay for Monocyte Chemoattractant Protein-1 (MCP1) Biomarker Activity (AID 2284285); settings: primary human foreskin fibroblasts
# Summary of the method: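 MCP-1 ELISA readout was taken 24 hours after dosing primary human dermal fibroblasts in the hDFCGF system, with DMSO as baseline. Parallel sulforhodamine B staining of total protein tracked overt cytotoxicity.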
# [14] = read-out: Vascular cell adhesion molecule 1 (VCAM1), VCAM1 (gene 7412); assay: BSK_IMphg_VCAM1: BioMAP Diversity Plus: IMphg Assay for Vascular cell adhesion molecule 1 (VCAM1) Biomarker Activity (AID 2284286); settings: primary human endothelial cells with macrophages
# Summary of the method: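 ELISA read-out of VCAM-1 on venular endothelial cell/macrophage co-cultures at 24 h post-treatment, with DMSO as baseline and positive-direction fitting. Parallel sulforhodamine B total-protein staining (560 nm) served as the overt cytotoxicity measure.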
# [15] = read-out: Intercellular Adhesion Molecule 1 (ICAM1), ICAM1 (gene 3383); assay: BSK_hDFCGF_ICAM1: BioMAP Diversity Plus: hDFCGF Assay for Intercellular Adhesion Molecule 1 (ICAM1) Biomarker Activity (AID 2284287); settings: primary human foreskin fibroblasts
# Summary of the method: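 ICAM-1 ELISA readout 24 h after dosing, DMSO as baseline, in human dermal foreskin fibroblast cultures. Cytotoxicity checked in parallel wells by SRB staining (0.1% SRB, 10% TCA fixation, 560 nm).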
# CD40, CD40 (gene 958) = assay: BSK_IMphg_CD40: BioMAP Diversity Plus: IMphg Assay for CD40 Biomarker Activity (AID 2284288); settings: primary human endothelial cells with macrophages
# Summary of the method: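 ELISA read-out of cell-surface CD40 at 24 h in human venular endothelial cell/macrophage co-cultures. Activity fitted in the positive direction against DMSO; parallel SRB staining (560 nm) gauges overt cytotoxicity.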
# [16] = read-out: TIMP metallopeptidase inhibitor 2 (TIMP2), TIMP2 (gene 7077); assay: BSK_hDFCGF_TIMP2: BioMAP Diversity Plus: hDFCGF Assay for TIMP metallopeptidase inhibitor 2 (TIMP2) Biomarker Activity (AID 2284289); settings: primary human foreskin fibroblasts
# Summary of the method: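 Primary human foreskin fibroblasts in the hDFCGF system, dosed for 24 h; TIMP-2 level measured by ELISA, fitted in the positive direction against DMSO; cytotoxicity checked in parallel by sulforhodamine B total protein staining.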
# [17] = read-out: Interferon-inducible T-cell alpha chemoattractant (ITAC), CXCL11 (gene 6373); assay: BSK_BE3C_ITAC: BioMAP Diversity Plus: BE3C Assay for Interferon-inducible T-cell alpha chemoattractant (ITAC) Biomarker Activity (AID 2284279); settings: primary human bronchial epithelial cells
# Summary of the method: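 Steps: dose human bronchial epithelial cells with chemical; incubate 24 h; measure I-TAC by ELISA; fit endpoint in positive direction against DMSO control. Cytotoxicity was checked in parallel cultures by SRB staining at harvest.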
structure (smiles),measurement,setting,value
NCC(F)(F)C(F)(F)C(F)(F)C(F)(F)C(F)(F)C(F)(F)F,outcome,[1],inactive
same,outcome,[2],inactive
same,outcome,[3],inactive
same,outcome,[4],inactive
same,outcome,[5],inactive
same,AC50,[6],0.778 µM (active)
same,outcome,[6],inactive
same,outcome,[7],inactive
same,outcome,[8],inactive
same,outcome,[9],inactive
same,outcome,[10],inactive
same,outcome,KRT18 (gene 3875),inactive
same,outcome,[11],inactive
same,outcome,[12],inactive
same,outcome,[13],inactive
same,outcome,[14],inactive
same,outcome,[15],inactive
same,outcome,"CD40, CD40 (gene 958)",inactive
same,outcome,[16],inactive
OCC(O)CC(F)(F)C(F)(F)C(F)(F)C(F)(F)F (stereo not drawn),outcome,[1],inactive
same,outcome,[2],inactive
same,outcome,[3],inactive
same,outcome,[4],inactive
same,outcome,[5],inactive
same,outcome,[6],inactive
same,outcome,[7],inactive
same,outcome,[8],inactive
same,outcome,[17],inactive
same,outcome,[9],inactive
same,outcome,[10],inactive
same,outcome,KRT18 (gene 3875),inactive
same,outcome,[11],inactive
same,outcome,[12],inactive
same,outcome,[13],inactive
same,outcome,[14],inactive
same,outcome,[15],inactive
same,outcome,"CD40, CD40 (gene 958)",inactive
same,outcome,[16],inactive
CCN(CCO)S(=O)(=O)C(F)(F)C(F)(F)C(F)(F)C(F)(F)C(F)(F)C(F)(F)C(F)(F)C(F)(F)F,outcome,[1],inactive
same,AC50,[2],13.6 µM (active)
same,outcome,[2],inactive
same,outcome,[3],inactive
same,outcome,[4],inactive
same,outcome,[5],inactive
same,outcome,[6],inactive
same,AC50,[7],50.9 µM (active)
same,outcome,[7],inactive
same,AC50,[8],51.6 µM (active)
same,outcome,[8],inactive
same,AC50,[17],47.1 µM (active) and 42.6 µM (active)
same,AC50,[9],19.3 µM (active) and 11.8 µM (active)
same,AC50,[10],23.2 µM (active) and 13.9 µM (active)
same,outcome,KRT18 (gene 3875),inactive
same,AC50,[11],21.5 µM (active) and 43.3 µM (active)
same,outcome,[12],inactive
same,AC50,[13],32.7 µM (active) and 30 µM (active)
same,AC50,[14],39 µM (active)
same,outcome,[14],inactive
same,outcome,[15],inactive
same,AC50,"CD40, CD40 (gene 958)",36.9 µM (active)
same,outcome,"CD40, CD40 (gene 958)",inactive
same,outcome,[16],inactive
O=C(Cl)C(F)(F)C(F)(F)C(F)(F)C(F)(F)C(F)(F)C(F)(F)F,outcome,[1],inactive
same,outcome,[2],inactive
same,outcome,[3],inactive
same,outcome,[4],inactive
same,outcome,[5],inactive
same,outcome,[6],inactive
same,AC50,[7],15.8 µM (active) and 21.5 µM (active)
same,outcome,[7],inactive
same,outcome,[8],inactive
same,outcome,[9],inactive
same,outcome,[10],inactive
same,outcome,KRT18 (gene 3875),inactive
same,outcome,[11],inactive
same,outcome,[12],inactive
same,outcome,[13],inactive
same,outcome,[14],inactive
same,outcome,[15],inactive
same,outcome,"CD40, CD40 (gene 958)",inactive
same,outcome,[16],inactive
CNS(=O)(=O)C(F)(F)C(F)(F)C(F)(F)C(F)(F)C(F)(F)C(F)(F)C(F)(F)C(F)(F)F,outcome,[1],inactive
same,outcome,[2],inactive
same,outcome,[3],inactive
same,outcome,[4],inactive
same,outcome,[5],inactive
same,outcome,[6],inactive
same,AC50,[7],14.5 µM (active)
same,outcome,[7],inactive
same,outcome,[8],inactive
same,AC50,[9],30 µM (active) and 2.67 µM (active)
same,outcome,[10],inactive
same,outcome,KRT18 (gene 3875),inactive
same,AC50,[11],4.25 µM (active) and 373 nM (active)
same,outcome,[12],inactive
same,outcome,[13],inactive
same,AC50,[14],16.3 µM (active)
same,outcome,[14],inactive
same,AC50,[15],36.8 µM (active)
same,outcome,[15],inactive
same,outcome,"CD40, CD40 (gene 958)",inactive
same,AC50,[16],7.96 µM (active)
same,outcome,[16],inactive
